# According to ChEMBL document CHEMBL1961873, “Compounds: GSK PKIS; Assays: Nanosyn kinase panel” (2012):
# Columns and labels:
# [1] = molecular target: T1, Inhibitor of nuclear factor kappa-B kinase subunit epsilon (Homo sapiens) (UniProt Q14164); conditions: at 1 µM;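 also: reported values are averaged percent inhibition figures against human IKKε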
# T1 sequence (whole entry): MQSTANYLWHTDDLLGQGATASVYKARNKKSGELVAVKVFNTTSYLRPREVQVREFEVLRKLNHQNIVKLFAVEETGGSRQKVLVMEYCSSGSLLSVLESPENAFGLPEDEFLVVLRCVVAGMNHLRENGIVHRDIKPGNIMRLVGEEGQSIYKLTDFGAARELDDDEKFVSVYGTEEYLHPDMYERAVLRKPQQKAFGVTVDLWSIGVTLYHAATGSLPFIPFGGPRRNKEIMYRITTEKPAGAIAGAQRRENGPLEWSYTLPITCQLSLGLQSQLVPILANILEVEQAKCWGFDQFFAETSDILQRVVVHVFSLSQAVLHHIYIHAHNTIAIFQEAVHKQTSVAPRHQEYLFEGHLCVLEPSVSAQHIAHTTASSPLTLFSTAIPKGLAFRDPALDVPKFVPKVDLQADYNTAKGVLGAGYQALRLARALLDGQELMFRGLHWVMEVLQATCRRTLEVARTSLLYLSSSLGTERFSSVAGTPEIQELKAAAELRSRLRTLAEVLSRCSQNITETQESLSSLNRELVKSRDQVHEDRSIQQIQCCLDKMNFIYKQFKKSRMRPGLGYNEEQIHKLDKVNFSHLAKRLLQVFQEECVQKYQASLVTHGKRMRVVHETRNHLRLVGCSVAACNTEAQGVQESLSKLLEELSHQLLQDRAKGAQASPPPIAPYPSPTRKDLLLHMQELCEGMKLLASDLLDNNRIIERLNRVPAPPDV
# [2] = molecular target: T2, Serine/threonine-protein kinase Nek1 (Homo sapiens) (UniProt Q96PY6); conditions: at 0.1 µM
# T2 sequence (whole entry): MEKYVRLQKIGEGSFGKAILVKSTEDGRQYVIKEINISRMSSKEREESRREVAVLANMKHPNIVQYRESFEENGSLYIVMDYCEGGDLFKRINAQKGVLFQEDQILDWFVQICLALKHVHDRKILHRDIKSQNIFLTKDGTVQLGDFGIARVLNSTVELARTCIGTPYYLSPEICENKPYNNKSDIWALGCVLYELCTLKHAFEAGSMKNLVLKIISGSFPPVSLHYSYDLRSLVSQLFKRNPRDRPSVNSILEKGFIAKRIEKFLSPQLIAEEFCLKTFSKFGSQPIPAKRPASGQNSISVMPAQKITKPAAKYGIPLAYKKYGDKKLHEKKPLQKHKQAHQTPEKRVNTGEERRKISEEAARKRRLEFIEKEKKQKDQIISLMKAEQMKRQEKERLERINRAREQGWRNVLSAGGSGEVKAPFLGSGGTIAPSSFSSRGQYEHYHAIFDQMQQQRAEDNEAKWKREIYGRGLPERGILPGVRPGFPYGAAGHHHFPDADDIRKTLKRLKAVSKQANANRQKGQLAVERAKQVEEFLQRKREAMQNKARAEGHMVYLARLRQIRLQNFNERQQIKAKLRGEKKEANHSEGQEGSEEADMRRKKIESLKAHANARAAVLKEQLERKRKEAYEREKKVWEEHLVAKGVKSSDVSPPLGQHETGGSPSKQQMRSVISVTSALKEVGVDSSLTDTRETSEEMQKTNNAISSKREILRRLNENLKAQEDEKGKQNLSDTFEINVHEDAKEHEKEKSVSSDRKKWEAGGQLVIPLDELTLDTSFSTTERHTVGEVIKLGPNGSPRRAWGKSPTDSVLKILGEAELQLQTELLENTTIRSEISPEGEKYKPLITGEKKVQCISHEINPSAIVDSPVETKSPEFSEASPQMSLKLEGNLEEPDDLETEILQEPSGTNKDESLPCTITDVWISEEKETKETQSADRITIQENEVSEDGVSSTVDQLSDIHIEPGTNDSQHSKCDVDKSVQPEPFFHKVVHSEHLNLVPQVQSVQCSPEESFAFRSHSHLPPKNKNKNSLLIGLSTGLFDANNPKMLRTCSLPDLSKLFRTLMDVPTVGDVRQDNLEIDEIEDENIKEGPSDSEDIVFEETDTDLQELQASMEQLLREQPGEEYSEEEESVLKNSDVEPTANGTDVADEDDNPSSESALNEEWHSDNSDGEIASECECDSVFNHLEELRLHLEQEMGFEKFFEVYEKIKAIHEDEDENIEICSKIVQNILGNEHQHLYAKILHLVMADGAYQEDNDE
# [3] = molecular target: T2, Serine/threonine-protein kinase Nek1 (Homo sapiens); conditions: at 1 µM
# [4] = molecular target: T3, Serine/threonine-protein kinase Nek2 (Homo sapiens) (UniProt P51955); conditions: at 0.1 µM
# T3 sequence (whole entry): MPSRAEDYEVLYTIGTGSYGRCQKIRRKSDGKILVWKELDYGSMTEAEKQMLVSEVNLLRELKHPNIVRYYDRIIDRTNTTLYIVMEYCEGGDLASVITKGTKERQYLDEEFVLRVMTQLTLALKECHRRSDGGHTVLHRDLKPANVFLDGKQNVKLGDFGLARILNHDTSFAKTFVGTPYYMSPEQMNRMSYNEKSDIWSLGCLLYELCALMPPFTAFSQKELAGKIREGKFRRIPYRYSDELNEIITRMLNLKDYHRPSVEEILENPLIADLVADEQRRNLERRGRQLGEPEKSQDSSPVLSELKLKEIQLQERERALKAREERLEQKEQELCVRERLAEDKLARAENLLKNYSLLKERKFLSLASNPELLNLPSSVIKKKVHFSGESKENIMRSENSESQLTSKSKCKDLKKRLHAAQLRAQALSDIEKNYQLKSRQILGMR
# [5] = molecular target: T3, Serine/threonine-protein kinase Nek2 (Homo sapiens); conditions: at 1 µM
# [6] = molecular target: Serine/threonine-protein kinase Nek6 (Homo sapiens) (UniProt Q9HC98); conditions: at 0.1 µM
# [7] = molecular target: Serine/threonine-protein kinase Nek6 (Homo sapiens) (UniProt Q9HC98); conditions: at 1 µM
# [8] = molecular target: Serine/threonine-protein kinase Nek7 (Homo sapiens) (UniProt Q8TDX7); conditions: at 0.1 µM
# [9] = molecular target: Serine/threonine-protein kinase Nek7 (Homo sapiens) (UniProt Q8TDX7); conditions: at 1 µM
# [10] = molecular target: T4, Serine/threonine-protein kinase Nek9 (Homo sapiens) (UniProt Q8TD19); conditions: at 0.1 µM;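 also: reported value is the mean percent inhibition of NEK9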
# T4 sequence (whole entry): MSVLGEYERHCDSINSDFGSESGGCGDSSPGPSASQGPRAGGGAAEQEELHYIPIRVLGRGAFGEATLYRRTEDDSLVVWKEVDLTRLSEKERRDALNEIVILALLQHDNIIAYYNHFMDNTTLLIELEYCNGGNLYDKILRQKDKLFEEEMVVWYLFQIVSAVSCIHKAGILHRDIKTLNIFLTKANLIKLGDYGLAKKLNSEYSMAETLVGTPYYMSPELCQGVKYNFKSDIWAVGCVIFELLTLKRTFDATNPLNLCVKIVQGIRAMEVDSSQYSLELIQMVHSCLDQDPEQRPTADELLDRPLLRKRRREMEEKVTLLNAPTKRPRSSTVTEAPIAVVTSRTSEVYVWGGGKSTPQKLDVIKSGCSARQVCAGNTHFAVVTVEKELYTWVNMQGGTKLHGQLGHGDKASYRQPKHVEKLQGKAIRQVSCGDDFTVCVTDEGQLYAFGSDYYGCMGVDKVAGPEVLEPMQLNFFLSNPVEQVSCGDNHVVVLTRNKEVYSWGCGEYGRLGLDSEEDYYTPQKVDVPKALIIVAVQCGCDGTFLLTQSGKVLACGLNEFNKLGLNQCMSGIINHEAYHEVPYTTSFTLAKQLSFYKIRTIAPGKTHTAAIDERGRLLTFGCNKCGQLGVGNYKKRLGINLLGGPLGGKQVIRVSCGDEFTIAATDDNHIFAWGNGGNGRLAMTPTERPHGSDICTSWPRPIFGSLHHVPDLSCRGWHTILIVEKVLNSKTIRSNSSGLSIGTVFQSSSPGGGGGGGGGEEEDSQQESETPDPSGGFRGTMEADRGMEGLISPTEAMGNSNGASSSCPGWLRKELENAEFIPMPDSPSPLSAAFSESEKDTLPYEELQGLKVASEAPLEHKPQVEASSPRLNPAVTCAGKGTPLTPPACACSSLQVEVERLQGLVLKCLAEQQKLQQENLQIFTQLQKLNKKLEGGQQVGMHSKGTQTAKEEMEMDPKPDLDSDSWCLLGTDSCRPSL
# Serine/threonine-protein kinase Nek7 (Homo sapiens), sequence (Q8TDX7 whole entry, looked up): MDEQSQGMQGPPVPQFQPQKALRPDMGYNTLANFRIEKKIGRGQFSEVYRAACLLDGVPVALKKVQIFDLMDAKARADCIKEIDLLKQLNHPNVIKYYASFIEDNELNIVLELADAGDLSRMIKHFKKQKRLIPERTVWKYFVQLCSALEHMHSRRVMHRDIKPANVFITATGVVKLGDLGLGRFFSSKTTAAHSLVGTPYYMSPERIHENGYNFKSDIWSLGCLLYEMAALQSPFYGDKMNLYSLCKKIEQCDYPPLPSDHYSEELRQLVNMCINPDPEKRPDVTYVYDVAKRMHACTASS
# Serine/threonine-protein kinase Nek6 (Homo sapiens), sequence (Q9HC98 whole entry): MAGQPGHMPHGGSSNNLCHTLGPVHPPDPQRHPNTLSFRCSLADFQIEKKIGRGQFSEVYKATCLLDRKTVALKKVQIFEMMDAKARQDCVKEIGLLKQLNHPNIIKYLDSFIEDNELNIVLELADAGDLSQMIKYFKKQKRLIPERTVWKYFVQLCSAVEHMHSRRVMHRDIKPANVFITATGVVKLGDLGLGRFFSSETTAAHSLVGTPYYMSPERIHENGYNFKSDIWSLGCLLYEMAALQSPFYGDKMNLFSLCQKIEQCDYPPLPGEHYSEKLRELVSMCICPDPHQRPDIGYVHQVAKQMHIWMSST
structure (smiles),measurement,setting,value
CN(c1ccc(NC(=O)Nc2c(Cl)cccc2Cl)cc1)c1ccnc(Nc2cccc(CS(C)(=O)=O)c2)n1,inhibition,[1],8.6%
same,inhibition,[2],1.38%
same,inhibition,[3],1.93%
same,inhibition,[4],0.12%
same,inhibition,[5],1.07%
same,inhibition,[6],0.64%
same,inhibition,[7],1.86%
same,inhibition,[8],1.01%
same,inhibition,[9],1.59%
same,inhibition,[10],-4.22%
